Screening results: PubChem BioAssay, National Center for Advancing Translational Sciences (NCATS)
HT1080 IDH1KD tx: HT-1080 IDH1 knockdown cell toxicity (counter line). HT-1080 IDH1 knockdown viability, ATP luminescence, 48 h. Potency, µM (top dose mostly 46.1 µM), for inactives: top-dose activity, negative = toxicity, usual class: cytotoxic. actives 2% (n = 360,000). AID 686971;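 note: potency is the fitted concentration of half-maximal effect; 0% = DMSO wells and -100% = cell-free medium wells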
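% activity derives from luminescence (CellTiter-Glo), normalised to DMSO and no-cell wells. HT-1080-IDH1KD cells, 750/well, had 48 h compound exposure at 37 °C.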
IL-1B inflam inh: inhibitors of inflammasome signaling (IL-1 beta secretion). THP-1 LPS/ATP IL-1B secretion, AlphaLISA, 16 h; hits give low values. activity change, % at 57.5 µM. actives 4.7% (n = 360,000). AID 743279; in the data active = activity change below about -50%; inconclusive = mostly about -30% to -49%
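Secreted IL-1B measured by AlphaLISA bead assay after 16 h compound exposure of THP-1 cells; compounds (final up to 57.5 uM) added 1 h before LPS (250 ng/mL) and ATP (1.25 mM) stimulation; lower signal means less secretion.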
HT1080-NT tox: kills 2HG-producing HT-1080-NT fibrosarcoma cells; HT-1080-NT fibrosarcoma viability, CellTiter-Glo ATP luminescence, 48 h; Potency, µM (highest dose often 46.1 µM), for the others: at the top dose activity, negative = less viability, most hits filed as cytotoxic; actives 1.6% (n = 360,000);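 note: NT is the 2HG producing partner of a matched IDH1 knockdown line; potency is the fitted concentration of half-maximal effect; 0% = DMSO-treated cells and -100% = media-only wells without cells; nearly all actives have a fitted effect of over 55% in size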
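Viability by CellTiter-Glo luminescence after 48 h compound exposure at 37C of HT-1080-NT cells (750/well, RPMI, 5% FBS). % activity scaled between DMSO wells and medium-only wells, then curve-fitted and categorized by curve class.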
DT40 TDP1 CPT: growth inhibition of DT40 Tdp1-/-;hTDP1 cells with camptothecin (screen for TDP1 inhibitors); chicken DT40 Tdp1-/-;hTDP1 cells + 20 nM CPT, ATP luminescence, 48 h; Potency, µM (series often up to 46.2 µM), for the others: top-dose activity change, negative = growth inhibition, usual class: inhibitors; actives 12% (n = 420,000); note: potency is the fitted concentration of half-maximal effect; nearly all actives have a fitted effect of over 55% in size
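Chicken DT40 Tdp1-/- cells stably complemented with human TDP1 were seeded at 400 cells/well in medium containing 20 nM camptothecin, exposed to pin-transferred compounds, and grown at 37 °C for at least 48 hr. Viability was read as ATP luminescence.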
TDP1 cell noCPT: qHTS for Inhibitors of human tyrosyl-DNA phosphodiesterase 1 (TDP1): qHTS in cells in absence of CPT; DT40 Tdp1-/- hTDP1 cells, no CPT, ATP luminescence, 48 h; Potency, µM (series often up to 46.2 µM), for inactives: at the top dose activity change, negative = growth inhibition, usual class: inhibitors; actives 15% (n = 420,000); note: potency is the fitted concentration of half-maximal effect; nearly all actives have a fitted effect of over 55% in size
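Camptothecin absent (DMSO only). Human TDP1-complemented DT40 knockout cells, 400 cells/well, 37 °C for minimum 48 hr; ATP measured via CellTiter-Glo, 30 min dark incubation, luminescence.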
* = called active by the depositor; u = inconclusive; x = no result given; [ ] = another dose, or the depositor's remark. Most compounds without a hit are left out; they make up all but 19% or so of the library. Unless noted, calls come from the whole dose curve; as a rule, active = well fitted curve in the direction sought with a large enough effect; inconclusive = small, poorly fitted or top-dose-only effect, or another doubt; inactive = no such curve, though single readings can be large; an effect the other way counts as inactive or inconclusive. Unless noted, % is set by controls: 0 for no effect and ±100 for the full control effect.

SMILES	HT1080 IDH1KD tx	IL-1B inflam inh	HT1080-NT tox	DT40 TDP1 CPT	TDP1 cell noCPT
Cc1cc(OCC[N+]2(C)CCCCC2)nc2ccccc12	6.2%	4.4	13.8%	u	20.6µM*
Cc1cccc(NC(=O)c2cc(S(=O)(=O)NCc3ccc4c(c3)OCO4)ccc2F)c1C	x	x	x	-7.3%	-22.4%
Cc1ccc(CN2C(=O)CCC2C(=O)NCc2cccnc2)cc1 (configuration not stated)	-8.2%	-8.9	10.2%	-15.2%	2.7%
Cc1cc(O)ccc1N1C(=O)c2cccc3cc([N+](=O)[O-])cc(c23)C1=O	5.2%	16.9	-19.4%	u	u
CCCCN1CC(COCc2ccccc2)Oc2cccc(N3CCCC3)c2S1(=O)=O (configuration not stated)	-0.6%	14.6	-1.2%	u	16.4µM*
O=c1oc2ccccc2c(N2CCCC2)c1[N+](=O)[O-]	-0.3%	-4.2	13.4%	-18.1%	-29.6%
CCCCN1C(=S)NC[C@@H]1c1ccccc1	1.7%	10.2	14.6%	-13.7%	-18.6%
Cc1ccc2cc(CN(CC(C)C)S(=O)(=O)c3ccccc3)c(=O)[nH]c2c1	-1.8%	0.5	1.7%	u	u
O=C(NCCc1nc2ccccc2n1CCCOc1ccccc1Cl)C1CCCCC1	x	x	x	10µM*	7.08µM*
c1coc(Cn2c(-c3ccco3)nc3ccccc32)c1	-3.5%	12.0	-3.5%	u	u
O=S(=O)(NCc1nc2cccnc2n1Cc1ccc(F)cc1)c1ccc2c(c1)CCCC2	x	x	x	18.4µM*	u
CCCCCCNC(=O)O[C@H]1Cn2c(=O)ccc(=O)n2[C@@H]2CN(S(=O)(=O)c3ccc(C)cc3)C[C@]12O	23.1µM*	-105.7*	16.4µM*	4.61µM*	3.66µM*
CCOC(=O)c1ccc(N2C(=O)C=CC2=O)cc1	-11.8%	-89.5*	u	0.82µM*	1.03µM*
O=C1CN(C(=O)c2ccccc2C(=O)O)c2ccccc2N1	16.6%	-1.9	0.1%	-3.0%	-1.6%
O=C(N/N=C/c1ccc2c(c1)OCO2)c1cc(-c2ccco2)nc2ccccc12	3.66µM*	20.2	4.11µM*	9.2µM*	7.31µM*
CCn1c(-c2ccccc2F)nc2cc(NC(C)=O)cc(C(=O)N3CCNC(=O)C3CC(=O)OC)c21 (configuration not stated)	x	x	x	4.4%	0.4%
COc1ccc(C(CNC(=O)Cc2ccc(-c3ccccc3)cc2)N(C)C)cc1 (configuration not stated)	20.6µM*	-28.1	18.4µM*	20.6µM*	18.4µM*
Cc1ccc(C)c(Cn2cc(S(=O)(=O)c3ccc(Cl)cc3)c(=O)c3cc(F)ccc32)c1	x	x	x	u	25.9µM*
COc1ccc(-c2sc3ccc(OC)cc3c2C#CCCO)cc1	-29.3%	0.0	-18.1%	u	u
COc1ccccc1N1CCN(c2nc(CNC(=O)C3CC34CCCC4)nc3ccccc23)CC1 (configuration not stated)	x	x	x	-13.4%[9.04 µM]	20.6µM*
CCC(=O)N1CCc2cc(OC)c(OC)cc2C1COc1ccc(OC)cc1 (configuration not stated)	-20.1%	-5.2	-21.0%	-16.1%	-20.0%
Cc1c(C(=O)Nc2cccc(C(F)(F)F)c2)oc2ccc(S(=O)(=O)N(C)C3CCCCC3)cc12	x	x	x	11.6µM*	13µM*
c1csc(CNc2ccnc(-c3ccoc3)n2)c1	x	x	x	u	-25.8%
COc1cccc(C2CC(=O)Nc3c2c(=O)nc2c(C)cccn32)c1OC (configuration not stated)	x	x	x	-3.1%	-8.1%
O=C(NCc1cccnc1)c1ccc(Cl)c(Cl)c1	1.6%	17.3	-2.9%	23.1%	14.3%
c1ccc(CN2CCC(Nc3nc(-c4cccnc4)nc4ccccc34)CC2)cc1	20.6µM*	-91.4*	u	18.4µM*	13µM*
CCOC(=O)[C@]12CCC=C1N(Cc1cccc3ccccc13)C(=O)[C@H](CC(=O)NCc1ccc(OC)c(OC)c1)C2	u	u	u	u	16.4µM*
COc1ccc(N(C(=O)C(C)C)S(=O)(=O)c2ccc3c(c2)n(C)c(=O)n3C)cc1	-12.3%	-2.6	-12.2%	-12.0%	u
Cc1ccc(OCC(=O)N2c3ccccc3CC2C)c([N+](=O)[O-])n1 (configuration not stated)	1.7%	-7.0	-1.0%	16.4µM*	-86.7%
